Among the data in PubChem BioAssay (NCI) are growth inhibition values, retold here.

This is part of a sample that, as a whole, favours compounds with a hit. Of some 79,000 tested, about 15% had one in any assay. Values without a mark were called inactive. The source made the active and inactive calls. Cut-off read from the data, not from the text of the source: active = growth inhibition above about 70%; inactive = the rest.

Experiment [1] is described as follows: NCI Yeast Anticancer Drug Screen. Data for the rad50 strain (AID 155).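 Note: 0% = growth of vehicle-only cultures of the same strain.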 The note with it: S. cerevisiae rad50 strain growth inhibition; at 50.0 µM; stronger effect = higher value. The essentials: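 A DNA repair-deficient yeast mutant serves as the test organism; compound-induced growth inhibition is calculated against vehicle-treated cells.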
Experiment [2] is described as follows: NCI Yeast Anticancer Drug Screen. Data for the mec2-1 strain (AID 157). The note with it: S. cerevisiae mec2-1 strain, at 50.0 µM, stronger effect = higher value. The essentials:
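Cells of the genetically defined mec2-1 yeast strain are incubated with test compound. Inhibition of growth is calculated against vehicle-treated controls.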

Experiment [3] in a line: NCI Yeast Anticancer Drug Screen. Data for the sgs1 mgt1 strain (AID 161).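 Note: 0% = growth of cultures given vehicle only.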 The conditions noted are these: S. cerevisiae sgs1 mgt1 strain, at 50.0 µM, stronger effect = higher value. The essentials:
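Mutant yeast exposed to compound; growth scored against vehicle-only wells.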

The nature of experiment [4]: NCI Yeast Anticancer Drug Screen. Data for the cln2 rad14 strain (AID 165).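 Note: 0% = growth equal to vehicle treated cultures.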 The conditions noted are these: S. cerevisiae cln2 rad14 strain, at 50.0 µM, stronger effect = higher value. The essentials:
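The screen exposed genetically defined yeast (cln2 rad14) to test compounds and scored growth inhibition relative to vehicle-treated controls.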

Experiment [5] in a line: NCI Yeast Anticancer Drug Screen. Data for the bub3 strain (AID 167). The note with it: S. cerevisiae bub3 mutant strain, at 50.0 µM, stronger effect = higher value. The essentials: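 Inhibition values come from growth of compound-treated mutant yeast normalised to vehicle-treated controls.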
Experiment [6] is described as follows: NCI Yeast Anticancer Drug Screen. Data for the mlh1 rad18 strain (AID 175). The note with it: S. cerevisiae mlh1 rad18 strain growth inhibition; at 50.0 µM; stronger effect = higher value. The essentials:
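Compound-treated yeast growth, normalised to vehicle controls. Strain bears defined DNA repair mutations.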

On to `NC(=O)C1CC(O)CC(C(N)=O)O1` (stereo not given), for which the growth inhibition in experiment [1] was -6.75%; in experiment [2] it was 8.3%; in experiment [3] it was -9.55%; in experiment [4] it was 3.4%; in experiment [5] it was -2.35%; in experiment [6], -23.9%.
`O=C1C=C(c2ccccc2)Sc2ccccc2N1`: the growth inhibition in experiment [1] was 25.9%; in experiment [2], 34.5%; in experiment [3] it was 19.1%; in experiment [4], -1.4%; in experiment [5], 26.1%; in experiment [6], 53.2%.
On to `CN(C)C(=S)SCC(=O)c1ccccc1`, for which the growth inhibition in experiment [1] was -23.1%; in experiment [2], -27.6%; in experiment [3] it was -16.6%; in experiment [4], -20.2%; in experiment [5] it was -9.7%; in experiment [6] it was -10.6%.
Take `CCOC(=O)C(=CNC(=S)Nc1ccc(OCC)cc1)C(=O)OCC`: the growth inhibition in experiment [1] is -9.75%; in experiment [2], -24.5%; in experiment [3], -7.85%; in experiment [4], -16.3%; in experiment [5], 11.5%; in experiment [6] it was 6.05%.
As to `O=C(Nc1cc(Cl)c(I)c(Cl)c1)C(F)(F)F`, the growth inhibition was 96.6% (active) in experiment [1]; 97.4% (active) in experiment [2]; 96.8% (active) in experiment [3]; 97% (active) in experiment [4]; 79.8% (active) in experiment [5]; 97.5% (active) in experiment [6].
With `COC(=O)[C@@H](N1C(=O)c2ccccc2C1=O)C1(C)CC(Cl)=NO1` (stereo not given in full), the growth inhibition was -14.4% in experiment [1]; 2.75% in experiment [2]; -14.7% in experiment [3]; -11.8% in experiment [4]; 4.45% in experiment [5]; 12.1% in experiment [6].
For the compound `COc1cc([C@@H]2OC(=O)C3C2C(=O)O[C@H]3c2ccc(O)c(OC)c2)ccc1O` (stereo not given in full), the growth inhibition in experiment [1] was 7.55%; in experiment [2], 14.2%; in experiment [3] it was 9.25%; in experiment [4], 17.4%; in experiment [5] it was 0.55%; in experiment [6], 24.2%.
In the case of `C/C(=N/NC(=O)C(N)=O)C(CC(C(=O)Nc1ccccc1C)/C(C)=N\NC(=O)C(N)=O)C(=O)Nc1ccccc1C` (stereo not given), the growth inhibition in experiment [1] was 0.75%; in experiment [2], -0.6%; in experiment [3], -8.1%; in experiment [4], -12.2%; in experiment [5], 8.05%; in experiment [6], -12.6%.
For the compound `COc1cc(NS(=O)(=O)c2ccc(C)cc2)c2nccnc2c1`, the growth inhibition in experiment [1] was 14.1%; in experiment [2], 15.7%; in experiment [3] it was 18.6%; in experiment [4], -3.35%; in experiment [5], 11.9%; in experiment [6] it was 29.6%.
Consider `CCOC(=O)/C(C#N)=C/Nc1ccncc1`, for which the growth inhibition in experiment [1] is 2.95%; in experiment [2] it was -12.4%; in experiment [3], 16.2%; in experiment [4] it was 11.6%; in experiment [5], 4.25%; in experiment [6], 16%.
Turning to `O=C1OC2C3c4ccccc4C(c4c3ccc3ccccc43)C2O1` (stereo not given), the growth inhibition in experiment [1] is 10.1%; in experiment [2], 10.9%; in experiment [3] it was 19.8%; in experiment [4], 19.7%; in experiment [5], 24.1%; in experiment [6] it was 29.2%.
For the compound `C[C@@]12CCC(=O)c3coc(c31)C(=O)c1cc3c(cc12)C(=O)C=CC3=O`, the growth inhibition in experiment [1] is 92% (active); in experiment [2], 93.2% (active); in experiment [3], 93.2% (active); in experiment [4], 91.4% (active); in experiment [5] it was 92.2% (active); in experiment [6], 91.9% (active).
As to `O=C(O)CCC(=O)Nc1cc([N+](=O)[O-])ccc1OCc1ccccc1`, the growth inhibition in experiment [1] is 3.75%; in experiment [2] it was -7.55%; in experiment [3] it was -5.35%; in experiment [4] it was -12.4%; in experiment [5] it was -0.95%; in experiment [6], 3.5%.
Take `O=C(C(c1ccccc1)c1ccccc1)N(CCO)c1ccccc1`: the growth inhibition was -12% in experiment [1]; -28.6% in experiment [2]; -4.2% in experiment [3]; -9.5% in experiment [4]; -4.6% in experiment [5]; -0.65% in experiment [6].
For `CCn1cc2c(=O)n3ncn(-c4ccc(Br)cc4)c3nc2n1`, the growth inhibition in experiment [1] is -8.05%; in experiment [2] it was 9.75%; in experiment [3], 3.2%; in experiment [4], -16.4%; in experiment [5], -28.8%; in experiment [6], -12.2%.
With `Cc1ccccc1N1C(=O)/C(=C/c2ccc(N(CCC#N)CCC#N)cc2)N=C1c1cc([N+](=O)[O-])ccc1Cl`, the growth inhibition was 4.65% in experiment [1]; 1.7% in experiment [2]; 26.1% in experiment [3]; 7.1% in experiment [4]; -1.7% in experiment [5]; 6.2% in experiment [6].
For `O=c1[nH]nc(Cc2ccc(Cl)cc2)n1/N=C\CC/C=N\n1c(Cc2ccc(Cl)cc2)n[nH]c1=O`, the growth inhibition is -18.4% in experiment [1]; -0.9% in experiment [2]; -14.1% in experiment [3]; -4.05% in experiment [4]; -13.3% in experiment [5]; -3% in experiment [6].
As for `NNC(=O)Cc1ccc2ccccc2c1`, the growth inhibition in experiment [1] was 12.3%; in experiment [2] it was -32.1%; in experiment [3] it was 4.45%; in experiment [4] it was -7.05%; in experiment [5], 4.6%; in experiment [6] it was 12%.
As to `O=[N+]([O-])c1ccc(-c2ccccc2)c([N+](=O)[O-])c1`, the growth inhibition in experiment [1] is -3.05%; in experiment [2], 0.35%; in experiment [3] it was -29.8%; in experiment [4] it was -31.9%; in experiment [5], 1.5%; in experiment [6], 17.6%.
`O=C1OCCOCCOCCOCCOCCOCCOC(=O)c2cccc1n2`: the growth inhibition in experiment [1] is 28.9%; in experiment [2], -0.7%; in experiment [3], 7%; in experiment [4], 13.3%; in experiment [5], -0.35%; in experiment [6], 9.6%.
